Screening data as filed in PubChem BioAssay.
SENP8 block-1 = inhibitors of human SENP8 protease; Q96LD8; recombinant SENP8, Nedd8 substrate fluorescence; inhibition, % at 20 µM; hit rate 0.64% among 360,000; in the data active means inhibition mostly above about 40%, no sharp cut-off; inactive means mostly below about 27%
C8 TRAIL sens = caspase-8 TRAIL sensitization. AID 624354. inhibition (viability loss, TRAIL sensitization), % at 10 µM. NB7+C8 cells + TRAIL, ATPlite viability luminescence. hit rate 1% among 360,000;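 active means compounds causing at least 50% loss of cell viability in the single-dose screen, relative to plate controls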
SENP7 inh = inhibitors of human SENP7 protease. hit rate 1.5% among 330,000. AID 434973. recombinant SENP7, Z-RLRGG-aminoluciferin luminescence, 40 min. inhibition, % at 5 µM. Q9BQF6;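 active means inhibition above about 50% at the single test dose, limit read from the data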
Target sequence (Q9BQF6 706-1050 limits assumed): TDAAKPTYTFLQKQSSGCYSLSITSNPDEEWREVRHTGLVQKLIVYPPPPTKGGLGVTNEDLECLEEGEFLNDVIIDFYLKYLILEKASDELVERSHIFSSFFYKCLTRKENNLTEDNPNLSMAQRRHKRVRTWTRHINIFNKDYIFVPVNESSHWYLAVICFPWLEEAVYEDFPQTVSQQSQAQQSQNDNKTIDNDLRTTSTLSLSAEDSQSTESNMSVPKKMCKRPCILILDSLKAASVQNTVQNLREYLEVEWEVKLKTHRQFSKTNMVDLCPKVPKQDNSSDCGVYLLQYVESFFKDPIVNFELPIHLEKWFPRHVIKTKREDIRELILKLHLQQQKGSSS
SENP8 block-2 = SENP8 protease inhibition; hit rate 1.2% among 330,000; purified SENP8, Z-RLRGG-aminoluciferin cleavage, luminescence; Q96LD8; inhibition, % at 10 µM; in the data active means inhibition above about 50%
PPC-1+TRAIL kill = compounds killing PPC-1 cancer cells with TRAIL present (potentiator screen, no TRAIL-free arm) | PPC-1 cells + TRAIL, ATPLite viability luminescence | cell killing (% activity), % at 4 µM or 5 µM | hit rate 0.41% among 220,000 | AID 1443;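 active means cell killing above 50% in the first pass at 4 µM, then a duplicate retest at 5 µM averaging 50% or more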
SENP6 block = blocks the human protease SENP6; hit rate 1.8% among 330,000; Q9GZR1; AID 2599; Recombinant SENP6 catalytic domain, aminoluciferin luminescence; inhibition, % at 10 µM;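 active means inhibition above about 50% at the single tested dose, limit read from the data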
Each line names hits and unclear results; the compound was inactive in the other large screens. A selection: hits, their analogues and other compounds. The true share with any hit is near 3%.

O=C(CCCOc1ccccc1)N1CCN(S(=O)(=O)c2ccccc2)CC1	none (no result: PPC-1+TRAIL kill)
COc1cccc(Nc2nc(-c3ccc(O)cc3)cs2)c1	none
CCC(=O)Nc1cc(SCCO)cc([N+](=O)[O-])c1	none
CCN(CC)c1cc(Cl)c2nonc2c1N	none
COc1ccc(NS(=O)(=O)c2cn(C)cn2)cc1Cl	none (no result: PPC-1+TRAIL kill)
Cc1ccc2nc(NC(=S)NC(=O)c3ccco3)sc2c1	C8 TRAIL sens 82 (no result: SENP7 inh, SENP8 block-2, SENP6 block)
O=C(Nc1ccc(F)cc1)c1cccnn1	none (no result: PPC-1+TRAIL kill)
COc1ccc(C(=O)COC(=O)CCNS(=O)(=O)c2ccccc2)c(OC)c1	none (no result: PPC-1+TRAIL kill)
COC(=O)c1ccccc1NC(=S)NC(=O)c1ccc2c(c1)OCO2	none (no result: PPC-1+TRAIL kill)
COc1nccnc1NS(=O)(=O)c1ccc(NC(=S)NC(=O)c2ccc(F)cc2)cc1	SENP7 inh 69, SENP8 block-2 78, SENP6 block 86
CN(C)Cc1cc(C(C)(C)C)cc(C(C)(C)C)c1O	none
O=C(CNc1ccc(F)cc1)c1ccccc1	SENP6 block 65
CC(C)(C)c1ccc(C(=O)Nc2ccc(C=C(C#N)C#N)cc2)cc1	C8 TRAIL sens 53, PPC-1+TRAIL kill 50
CCCn1nc(NC(=O)c2ccco2)c2cc3cc(C)ccc3nc21	none
Cc1ccc(-n2c(C)nnc2SCC(=O)N(C)c2c(N)n(Cc3ccccc3)c(=O)[nH]c2=O)cc1	none (no result: PPC-1+TRAIL kill)
COc1cc(C)c2c(c1OC)C(=O)CC2	none (no result: SENP7 inh, SENP8 block-2, PPC-1+TRAIL kill, SENP6 block)
NC(=O)c1c(NC(=O)c2cccc(N3C(=O)CCC3=O)c2)sc2c1CCCCC2	C8 TRAIL sens 83.3 (no result: PPC-1+TRAIL kill)
COn1c(SC2CCCCC2)nc2ccccc2c1=O	C8 TRAIL sens 67.1
Nc1cc(N)nc(SCc2ccccc2Cl)n1	none (no result: SENP7 inh, SENP8 block-2, PPC-1+TRAIL kill, SENP6 block)
O=C(CC(Nc1ccccc1)C(=O)O)c1ccccc1 (centres undefined)	SENP8 block-2 53.8, SENP6 block 79.5
N/C(=N\OC(=O)c1cccc2ccccc12)c1ccc(Br)cc1	none
Cc1nn(CC(=O)N(C)C)c(C)c1S(=O)(=O)N1CCOCC1	none (no result: PPC-1+TRAIL kill)
Cc1ccc(CC#N)c(-c2c(CC#N)ccc(C)c2C)c1C	none (no result: SENP7 inh, SENP8 block-2, PPC-1+TRAIL kill, SENP6 block)
CCOC(=O)C1CCCN(C(=O)c2cccnc2Oc2ccccc2)CC1 (centres undefined)	none (no result: SENP7 inh, SENP8 block-2, PPC-1+TRAIL kill, SENP6 block)
CNC(=S)N/N=C/c1ccc(-c2cccc(C(=O)O)c2)o1	none
CCC(C)[C@H](NC(=O)C1CC(=O)N(c2ccc3c(c2)OCO3)C1)C(=O)NC1CCCCC1 (some centres undefined)	none (no result: PPC-1+TRAIL kill)
COc1ccc(OC)c(C(=O)COC(=O)c2cccnc2SC)c1	none (no result: PPC-1+TRAIL kill)
O=C1CC(c2ccc(O)c(O)c2)Oc2c1ccc(O)c2O (centres undefined)	SENP8 block-1 51
CCN(CC)CCn1c2c(c(SCC(=O)Nc3nc4ccc(C)cc4s3)nc1=O)CCC2	C8 TRAIL sens 66 (no result: PPC-1+TRAIL kill)
COc1cc(/C=C2\C(=O)N(CCC#N)N=C2C)c(Br)cc1OC(C)C	SENP8 block-1 46
COc1ccc(NC(=O)c2cccc(N3C(=O)c4ccc(C(=O)Nc5ccc(OC)c(O)c5)cc4C3=O)c2)cc1O	C8 TRAIL sens 58 (no result: PPC-1+TRAIL kill)
Cc1cc(-c2ccccc2)nc(N/N=C/c2ccccc2)n1	C8 TRAIL sens 65 (no result: PPC-1+TRAIL kill)
CC(=NCc1ccncc1)C1=C(O)c2ccccc2C1=O	PPC-1+TRAIL kill 50.5 (no result: SENP8 block-1, C8 TRAIL sens, SENP7 inh, SENP8 block-2, SENP6 block)
Cc1cc(C)cc(NC(=O)/C(C#N)=C/c2cn(CC(=O)NCc3ccco3)c3ccccc23)c1	C8 TRAIL sens 66, PPC-1+TRAIL kill 50
Nc1nc(-c2ccccc2)[nH]c(=O)c1N=O	none
O=c1c2c(nc3cc(-c4cccc(F)c4)[nH]n13)CCC2	SENP6 block 60
CC1(C)Oc2ccc3ccc(=O)oc3c2/C(=C/NC2CCCCC2)C1=O	none
COc1cccc(N=Nc2ccc3cccnc3c2O)c1	SENP7 inh 79, SENP8 block-2 84, SENP6 block 90 (no result: PPC-1+TRAIL kill)
N#CC(C#N)=C1SC(=Nc2ccccc2)C(=Nc2ccccc2)N1c1ccccc1	C8 TRAIL sens 91.6 (no result: SENP7 inh, SENP8 block-2, PPC-1+TRAIL kill, SENP6 block)
O=C1C(=C2CCc3ccccc32)Cc2ccccc21	C8 TRAIL sens 51.0 (no result: SENP7 inh, SENP8 block-2, PPC-1+TRAIL kill, SENP6 block)
